The text below walks through data of PubChem BioAssay (NCATS).

Experiment [1] concerns the target Cellular tumor antigen p53 (Homo sapiens) (UniProt P04637). As to the kind of experiment: Primary qHTS for small molecule compounds that upregulate eGFP-tagged delta133p53alpha (in N-terminal) cells. (AID 2060322). Also: nearly all actives have a fitted effect of over 75% in size. Also: potency is read from the fitted curve at half-maximal effect.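 As to activation: series mostly up to about 56 µM; 0% = DMSO vehicle and 100% = reference activator.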 Conditions: NCI-H358 eGFP-delta133p53alpha fluorescence, 24 h; activation: hits give high values. In outline: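 NCI-H358 cells pre-induced 24 h with 10 ng/ml doxycycline to express N-terminal eGFP-delta133p53alpha, then dosed 24 h at 37C without doxycycline; fixed, Hoechst-stained, GFP intensity by laser scanning cytometry, normalized to DMSO (0%) and 57.5 uM 5-azacytidine (100%).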
(qHTS replaces the single test concentration by a dilution series.)

Experiment [2] has as its target Aldehyde dehydrogenase, mitochondrial (Homo sapiens) (UniProt P05091). Description: qHTS for Inhibitors of the Aldehyde Dehydrogenase Family (ALDH2) Primary screen (AID 2061308).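 Also: plate controls were vehicle for no effect and reference inhibitor for full effect; nearly all actives have a fitted effect of over 55% in size.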
Experiment [3] has as its target Retinaldehyde dehydrogenase 3 (Homo sapiens) (UniProt P47895). As to the kind of experiment: qHTS for Inhibitors of the Aldehyde Dehydrogenase Family (ALDH1A3) Primary screen (AID 2061315).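 Also: plate controls were DMSO vehicle for no effect and reference inhibitor for full effect.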

Results filed as inconclusive are left out. Unmarked numbers belong to inactive results. Calls of active or inactive are those of the source. Calls follow the shape of the dose curve; as a rule, active = well fitted curve in the direction sought with a large enough effect; inconclusive = small, poorly fitted or top-dose-only effect, or another doubt; inactive = no such curve, though single readings can be large; an effect the other way counts as inactive or inconclusive.

Cellular tumor antigen p53 (Homo sapiens), sequence (P04637 whole entry, looked up): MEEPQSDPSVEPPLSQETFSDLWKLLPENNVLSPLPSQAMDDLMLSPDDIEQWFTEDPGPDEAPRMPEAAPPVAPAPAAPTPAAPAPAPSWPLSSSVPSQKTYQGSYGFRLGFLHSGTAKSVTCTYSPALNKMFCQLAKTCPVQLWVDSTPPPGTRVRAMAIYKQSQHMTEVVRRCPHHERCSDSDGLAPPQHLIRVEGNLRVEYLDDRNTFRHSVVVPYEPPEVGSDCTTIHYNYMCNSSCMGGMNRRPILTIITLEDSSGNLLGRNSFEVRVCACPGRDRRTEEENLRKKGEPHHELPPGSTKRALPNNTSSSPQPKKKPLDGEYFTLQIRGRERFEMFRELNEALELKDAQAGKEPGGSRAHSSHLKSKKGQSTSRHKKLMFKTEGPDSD

For `COC(=O)C1=CO[C@@H](O[C@@H]2O[C@H](CO)[C@@H](O)[C@H](O)[C@H]2O)[C@H]2[C@@H]1[C@H](O)C[C@]2(C)O`, the activation in experiment [1] is 3.57%. The Potency result in experiment [2] and in experiment [3] was “inactive” in each case.

Take `CCCNc1ccc2ncc(-c3ccc4[nH]ncc4c3)n2n1`: in experiment [1], the Potency is 2.39 µM (active). Also, the Potency result in experiment [2] and in experiment [3] was “inactive” throughout.

With `CC(=O)OC12CC(C)C(OC(=O)c3ccccc3)C1/C=C(/C)C(OC(=O)c1ccccc1)CC(=O)C(C)(C)/C=C/C(C)C2=O` (stereo not given), in experiment [1], the activation is -7.14%. In addition, the Potency result in experiment [2] and in experiment [3] was “inactive” each time.

Take `CCOc1ccc(-c2cc(NC(=O)c3c(F)cccc3F)c(C(=O)O)s2)cc1`: the activation in experiment [1] was 15.7%. In addition, the Potency result in experiment [2] and in experiment [3] was “inactive” in each case.

Turning to `CC1NC(=O)C(Cc2c[nH]c3ccccc23)NC1=O` (stereo not given), the activation in experiment [1] was -13.7%. Besides, the Potency entry in experiment [2] and in experiment [3] was “inactive” in each case.

`CC1=C2CC(C)(C)CC2C(O)C2=C(C1)C(=O)OC2O` (stereo not given): in experiment [1], the activation is -7.14%. In addition, the Potency entry in experiment [2] and in experiment [3] was “inactive” each time.

Turning to `C=C1C(=O)O[C@@H]2[C@H]1[C@H](O)C[C@]1(C)[C@@H](O)CC=C(C)[C@@H]21`, the Potency in experiment [1] was 15.1 µM (active). Also, the Potency entry in experiment [2] and in experiment [3] was “inactive” throughout.

As to `C[C@@H]1C[C@H]2O[C@@H]2/C=C\C=C\C(=O)Cc2c(Cl)c(O)cc(O)c2C(=O)O1`, the Potency in experiment [1] is 4.53 µM (active). In addition, the Potency entry in experiment [2] and in experiment [3] was “inactive” throughout.

With `CC1=CC(=O)C2(OC3OC(C)C(O)C(OC(=O)/C=C/c4ccccc4)C3O)C=COC(OC3OC(CO)C(O)C(O)C3O)C12` (stereo not given), the activation in experiment [1] was -13.7%. The Potency entry in experiment [2] and in experiment [3] was “inactive” in each case.

Regarding `C[C@@H]1C(=O)O[C@H]2[C@H]1CC[C@@]1(C)C(=O)C=C[C@](C)(O)[C@H]21`, in experiment [1], the activation is 1.79%. Besides, the Potency entry in experiment [2] and in experiment [3] was “inactive” each time.

As for `C/C=C/C[C@@H](C)[C@@H](O)[C@H]1C(=O)N[C@@H](CC)C(=O)N(C)CC(=O)N(C)[C@@H](CC(C)C)C(=O)N[C@@H](C(C)C)C(=O)N(C)[C@@H](CC(C)C)C(=O)N[C@@H](C)C(=O)N[C@H](C)C(=O)N(C)[C@@H](CC(C)C)C(=O)N(C)[C@@H](CC(C)C)C(=O)N(C)[C@H](C(C)C)C(=O)N1C`, in experiment [1], the activation was 11.5%. For the same compound, the Potency entry in experiment [2] and in experiment [3] was “inactive” throughout.

As for `C=CC(C)(O)CC/C=C(\C)COC1O[C@H](CO)[C@@H](O)[C@H](O)[C@H]1O` (stereo not given in full), the activation in experiment [1] is -14.5%. For the same compound, the Potency result in experiment [2] and in experiment [3] was “inactive” each time.

With `CC(O)CO[C@@H]1O[C@H](CO)[C@@H](O)[C@H](O)[C@H]1O` (stereo not given in full), in experiment [1], the activation was -4.58%. Besides, the Potency result in experiment [2] and in experiment [3] was “inactive” each time.

For `C=CC(C)(C)c1[nH]c2cc3c(cc2c1CC1NC(=O)C2CCCN2C1=O)C=CC(C)(C)O3` (stereo not given), the activation in experiment [1] was -13%. Also, the Potency entry in experiment [2] and in experiment [3] was “inactive” in each case.

`CC(C)CC(=O)NCCn1cc(C(=O)O)c(=O)cc1C(O)c1ccccc1` (stereo not given): the activation in experiment [1] is -1.53%. In addition, the Potency entry in experiment [2] and in experiment [3] was “inactive” in each case.

Consider `CC1(c2nc3c(C(N)=O)cccc3[nH]2)CCCN1` (stereo not given), for which, in experiment [1], the activation is -1.43%. The Potency entry in experiment [2] and in experiment [3] was “inactive” in each case.

As to `COc1ccc2c(c1)C[C@H](C(=O)Nc1ccc(-c3cn[nH]c3)cc1OCCN(C)C)CO2`, in experiment [1], the activation was -0.893%. In addition, the Potency result in experiment [2] and in experiment [3] was “inactive” in each case.

For `CC(CCC1(O)OC2CC3C4CC=C5C[C@@H](O[C@@H]6O[C@H](CO)[C@@H](O[C@@H]7O[C@@H](C)[C@H](O)[C@@H](O)[C@H]7O)[C@H](O)[C@H]6O[C@@H]6O[C@@H](C)[C@H](O)[C@@H](O)[C@H]6O)CC[C@]5(C)C4CC[C@]3(C)[C@@]2(O)[C@@H]1C)CO[C@@H]1O[C@H](CO)[C@@H](O)[C@H](O)[C@H]1O` (stereo not given in full), the activation in experiment [1] is -8.04%. For the same compound, the Potency entry in experiment [2] and in experiment [3] was “inactive” in each case.

In the case of `CC1(C)CC[C@]2(C(=O)O[C@@H]3O[C@H](CO)[C@@H](O)[C@H](O)[C@H]3O)CC[C@]3(C)C(=CCC4[C@@]5(C)CC[C@H](O[C@@H]6O[C@H](C(=O)O)[C@@H](O)[C@H](O)[C@H]6OC6OC(CO)C(O)C(O)C6O)C(C)(C)C5CC[C@]43C)[C@@H]2C1` (stereo not given in full), in experiment [1], the activation was -5.36%. Moreover, the Potency result in experiment [2] and in experiment [3] was “inactive” in each case.

On to `Cc1ccc(C)c(NC(=O)CNS(=O)(=O)c2ccc3[nH]c(=O)oc3c2)c1`, for which the activation in experiment [1] is 17%. The Potency result in experiment [2] and in experiment [3] was “inactive” throughout.

For `COc1c2c(c(C)c3c1C(=O)OC3)O[C@@]1(C)C[C@@H](OC(C)=O)[C@]34O[C@](OC)(CC[C@]3(C)[C@H]1C2)OC4(C)C`, in experiment [1], the activation was -5.36%. Moreover, the Potency entry in experiment [2] and in experiment [3] was “inactive” each time.

As to `COC1=CC(=O)C[C@@H](C)[C@]12Oc1cc(OC)cc(OC)c1C2=O`, the activation in experiment [1] was 4.58%. For the same compound, the Potency entry in experiment [2] and in experiment [3] was “inactive” each time.

For the compound `COc1ccc([C@H]2Cc3cccc(O)c3C(=O)O2)cc1`, the activation in experiment [1] was 3.05%. Further, the Potency result in experiment [2] and in experiment [3] was “inactive” in each case.

In the case of `CC(=O)OC1CC(=O)C2(C)C3CC4=C(OC(C)CC4=O)OC3(C)CCC2C1(C)C` (stereo not given), in experiment [1], the activation was -6.11%. Further, the Potency result in experiment [2] and in experiment [3] was “inactive” each time.

For `COc1ccc(C2(O)CCC(N3CC[C@@H](NC(=O)CNC(=O)c4cccc(C(F)(F)F)c4)C3)CC2)cn1` (stereo not given in full), the activation in experiment [1] is 19.6%. Further, the Potency result in experiment [2] and in experiment [3] was “inactive” throughout.
